TDP1 cell CPT = DT40-hTDP1 cell growth loss with CPT; actives 12% (n = 420,000); Potency, µM (highest dose often 46.2 µM), usual class: inhibitors; AID 686979; chicken DT40 Tdp1-/-;hTDP1 cells + 20 nM CPT, ATP luminescence, 48 h; further: nearly all actives have a fitted effect of over 55% in size
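Chicken DT40 Tdp1-/- cells complemented with human TDP1, 400 cells/well, exposed to compounds plus 20 nM camptothecin for at least 48 h at 37 C; viability read as ATP content by CellTiter-Glo luminescence.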
TDP1 cell noCPT = qHTS for Inhibitors of human tyrosyl-DNA phosphodiesterase 1 (TDP1): qHTS in cells in absence of CPT; DT40 Tdp1-/- hTDP1 cells, no CPT, ATP luminescence, 48 h; AID 686978, 2013; Potency, µM (highest dose often 46.2 µM), actives largely listed as inhibitors; actives 15% (n = 420,000); further: nearly all actives have a fitted effect of over 55% in size
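Chicken DT40 Tdp1-/- cells complemented with human TDP1, screened without camptothecin (DMSO vehicle only), 400 cells/well. Compounds pin-transferred, cells incubated at 37 °C for at least 48 hr. Growth read as ATP-dependent luminescence (CellTiter-Glo, 30 min at RT).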
HT1080 IDH1KD tx = HT-1080 IDH1 knockdown cell toxicity (counter line). HT-1080 IDH1 knockdown viability, ATP luminescence, 48 h. actives 2% (n = 360,000). Potency, µM (series often up to 46.1 µM), actives largely listed as cytotoxic
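Viability of IDH1-knockdown HT-1080 fibrosarcoma cells was assessed by CellTiter-Glo after 48 h at 37 °C with titrated compound; concentration-effect curves were classified by fit quality and response size.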
IL1B secr inh = blocks inflammasome-driven IL-1 beta release | activity change, % at 57.5 µM | AID 743279 | THP-1 LPS/ATP IL-1B secretion, AlphaLISA, 16 h; hits give low values | actives 4.7% (n = 360,000); in the data active means activity change below about -50%; inconclusive means mostly about -30% to -49%
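THP-1 cells pretreated 1 hr with compounds (up to 57.5 uM final), then stimulated with LPS (250 ng/mL final) plus ATP (1.25 mM final); secreted IL-1B measured by AlphaLISA after 16 hr, decreased signal indicating inhibition.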
HT1080NT lethal = kills 2HG-producing HT-1080-NT fibrosarcoma cells | HT-1080-NT fibrosarcoma viability, CellTiter-Glo ATP luminescence, 48 h | Potency, µM (titrated, usually from 46.1 µM), hits mostly cytotoxic | actives 1.6% (n = 360,000);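 further: NT is the 2HG producing partner of a matched IDH1 knockdown line; nearly all actives have a fitted effect of over 55% in size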
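A 48-hour cytotoxicity screen used HT-1080-NT cells plated 2 hours before compound delivery. ATP-based CellTiter-Glo luminescence measured viability, normalized to DMSO and no-cell controls.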
Hits are given with their value; n = inactive; u = inconclusive; x = not tested or not shown; [ ] = another dose, or the depositor's remark. Rows were chosen to be rich in hits. Some 19% of all compounds tested hit in one or more screens of this group. Unless noted, the call rests on the fitted dose curve; in most records, active means well fitted curve in the direction sought with a large enough effect; inconclusive means small, poorly fitted or top-dose-only effect, or another doubt; inactive means no such curve, though single readings can be large; an effect the other way counts as inactive or inconclusive.

SMILES	TDP1 cell CPT	TDP1 cell noCPT	HT1080 IDH1KD tx	IL1B secr inh	HT1080NT lethal
CC(=O)c1ccc(OC(=O)COc2ccccc2)cc1	n	n	n	n	n
O=C1Cc2cc(S(=O)(=O)Nc3cccc(C(F)(F)F)c3)cc3c2N1CCC3	u	n	x	x	x
O=C(NCc1ccc2c(c1)OCO2)c1ccc2c(c1)N(Cc1cccc(Cl)c1)C(=O)c1ccccc1S2=O (stereo unspecified)	n	n	x	x	x
Cc1nnc(SCC(=O)Nc2cc(S(=O)(=O)N3CCCC3)ccc2Cl)n1C1CC1	n	n	n	n	n
C=CCNC(=O)/C(C#N)=C\c1cc(Cl)c(OCC)c(OC)c1	u	u	u	-91.5	u
COc1ccc(OC)c(S(=O)(=O)N2CCN3CCCC3C2)c1 (stereo unspecified)	n	n	n	n	n
Cc1sc2nc(C(C)Nc3ccccc3N3CCOCC3)[nH]c(=O)c2c1C (stereo unspecified)	u	15µM	n	n	n
CC1=C(c2ccc(C)cc2)S(=O)(=O)N(Cc2ccc(C(=O)Nc3ccc(F)cc3C)cc2)C1=O	5.8µM	5.17µM	x	x	x
CN(C)Cc1ccccc1-c1cccc2nccn12	n	n	n	n	n
CCNC(=O)C1(C)CCN(C(=O)c2ccc3ccccc3c2)C1 (stereo unspecified)	n	n	n	n	n
Nc1ccn([C@@H]2O[C@H](CNCC3=CCOc4ccc(O)cc43)[C@@H](O)[C@H]2O)c(=O)n1	n	n	n	n	n
NC(=O)C1CCCN(CC(=O)Nc2cc(S(=O)(=O)N3CCOCC3)ccc2N2CCCC2)C1 (stereo unspecified)	n	n	n	n	n
Cc1cc(/C=C/c2c(C)cnc3ccccc23)ccc1N(C)C	8.91µM	8.91µM	x	x	x
CCCCCCNS(=O)(=O)c1ccc(NC(=O)C2CCCO2)cc1 (stereo unspecified)	9.2µM	10.3µM	n	n	n
COc1cccc(NC(=O)C(=O)NCCc2csc(-c3ccc(C(F)(F)F)cc3)n2)c1	u	n	x	x	x
N#Cc1c2n(c(=S)n(-c3ccccn3)c1=O)CCCCC2	n	n	n	n	n
CCOc1cccc(C(=O)N(Cc2ccc(C(C)C)cc2)C2CCS(=O)(=O)C2)c1 (stereo unspecified)	21µM	u	x	x	x
O=[N+]([O-])c1ccc(CN2CCCCCC2)cc1	n	n	n	n	n
COc1ccc(-c2nn(C)c(=O)c3ccccc23)cc1NC(=O)COc1ccc(C)cc1	23µM	18µM	n	n	n
CCCc1cc(C(=O)Nc2cccc(-c3nn[nH]n3)c2)sc1C	n	n	n	n	n
COc1ccc(-c2cc(=O)[nH][nH]2)cc1OC	n	n	n	n	n
CCOC(=O)[C@]12CCCC=C1N(Cc1cccc3ccccc13)C(=O)[C@H](CC(=O)N1CCOCC1)C2	u	n	n	n	n
Nc1sc(-c2ccccc2)n[n+]1Cc1cccc2cccnc12	u	23.1µM	n	u	n
CN(C)c1cc[n+](CC(=O)Nc2ccc(Cl)cc2)cc1	6.51µM	3.26µM	u	-51.1	6.51µM
c1ccc(COc2cccc(-c3cc4nc(NCCOc5ccccc5)ccn4n3)c2)cc1	u	u	u	n	u
SMILES	TDP1 cell CPT	TDP1 cell noCPT	HT1080 IDH1KD tx	IL1B secr inh	HT1080NT lethal
Cc1c(C(=O)OC2CCCCC2)[nH]c2c1C(=O)CC(c1ccccc1Cl)C2 (stereo unspecified)	4.1µM	2.1µM	x	x	x
COc1ccc(CCNC(=O)Cn2cc(C(=O)c3ccc(F)cc3)c(=O)c3ccc(C)nc32)cc1OC	n	u	x	x	x
Cc1cc(-c2ccccc2)nnc1NCCN1CCOCC1	n	n	n	n	n
COc1ccc(C2=Nc3ccccc3N(C(=O)c3ccc4ncccc4c3)C2C(=O)NC2CCCC2)cc1 (stereo unspecified)	8.2µM	9.2µM	u	n	u
O=C(Nc1nccs1)C1CCCN(S(=O)(=O)c2cccc3cccnc23)C1 (stereo unspecified)	u	14.6µM	n	n	n
COC(=O)C1=C(Nc2cc(Cl)cc(Cl)c2)CSC1	n	n	n	n	n
Cc1ccc(OCC(O)CNCc2ccc(F)cc2)cc1 (stereo unspecified)	u	u	u	-78	u
COC(=O)c1sc(N)c(C(=O)OC)c1CSc1nc2sc3c(c2c(=O)n1C)CCC3	u	26µM	n	n	n
COc1ccc(COCC(O)CN2CCC(CN3C(=O)c4cccc5cccc(c45)C3=O)CC2)cc1OC (stereo unspecified)	u	21µM	u	-88	u
CN(C)c1ccc(NC(=S)NC23CC4CC(CC(C4)C2)C3)cc1	29µM	u	n	n	n
Cc1csc(-c2nc3ccccc3n2C(C(=O)Nc2c(C)cccc2C)C2CC2)c1 (stereo unspecified)	u	u	n	n	n
CC1CN(CC(=O)Nc2cccc(C(=O)Nc3cccc(C(F)(F)F)c3)c2)CC(C)O1 (stereo unspecified)	23µM	23µM	u	n	n
Cc1oc(C(=O)O)cc1COc1cccc2cccnc12	u	u	n	n	n
CC(C)C[C@H]1CN(CCCC[C@H]2CNC(=O)C(=O)N2CCc2ccccc2)C(=O)C(=O)N1CCC1CCCCC1	n	n	n	n	n
CC(NC(=O)Cc1ccc(NS(=O)(=O)c2cccc(C(F)(F)F)c2)cc1)c1ccccn1 (stereo unspecified)	n	n	n	n	n
Cc1ccc(SC[C@H](Cc2ccccc2)N2CC[C@@H](C)CCC2=O)cc1	11µM	13µM	n	n	n
COc1ccccc1Nc1nc(-c2sc(NC(=O)CC(C)C)nc2C)cs1	u	u	n	n	u
CN(C)CCCN(C(=O)c1ccc(S(=O)(=O)N2CCCC2)cc1)c1nc2c(F)cc(F)cc2s1	n	n	n	n	n
CC(C)CC1C(=O)N(Cc2cn(Cc3ccco3)nn2)CCS(=O)(=O)N1Cc1ccc(-c2ccncc2)cc1 (stereo unspecified)	21µM	15µM	n	u	n
CCOc1cc(CNC(=O)CSc2n[nH]c(-c3ccccc3)n2)cc(OCC)c1OCC	21µM	u	x	x	x
O=C(Nc1nc(-c2ccccn2)cs1)c1ncc(Cl)c(Cl)c1Cl	n	3.3µM	u	n	n
Cc1ccc(/C=N\NC(=O)c2ccc3c(c2)OCO3)o1	n	n	n	n	n
COC(=O)CC1Oc2ccccc2-n2cc(-c3ccc(F)cc3)nc21 (stereo unspecified)	9.2µM	8.2µM	x	x	x
CC(C)S(=O)(=O)c1cnc(-c2cccnc2)nc1N	n	n	n	n	n
COCCN=C1Sc2nc3ccc(C)cc3cc2CN1Cc1cccs1	u	21µM	n	-87	n

Compound activity from PubChem.
